According to PubChem BioAssay (NCI):
Compounds without any hit were thinned out: in the full panel of roughly 83,000, 20% have a hit.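 48-hour exposure, single concentration, 96-well plates; percent growth endpoint where 0 means no net growth. Active: below 10.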 Active and inactive are the calls of the source.

What follows are molecules tested on MCF7 breast (assay: NCI-60 one-dose screen, 48 h (100 = growth as untreated, 0 = no growth, -100 = all killed)). Conditions: 10 µM.

| Compound | growth |
| --- | --- |
| c1ccc([C@H]2CN3CCSC3=N2)cc1 | 94.4% (inactive) |
| NC(=O)SCC(=O)Nc1ccc(S(N)(=O)=O)cc1 | 104% (inactive) |
| Cc1nc2ccc(CN(C)c3ccc(C(=O)N[C@@H](CCC(=O)O)C(=O)O)s3)cc2c(=O)[nH]1 | 23.3% (inactive) |
| COc1ccc(OC)c(/C=C/c2nc(SCc3ccccc3)n(-c3ccc(Cl)cc3)n2)c1 | 52.9% (inactive) |
| COc1cc(Cc2cc(-c3ccc(Cl)cc3)n[nH]c2=O)ccc1O | 87.2% (inactive) |
| CN(C)C(=S)N/N=C\C=N/NC(=S)N(C)C | 12% (inactive) |
| COc1ccc(N=C2C(=Nc3ccc(OC)cc3)N(c3ccc(N(C)C)cc3)C(=S)N2c2ccc(OC)cc2)cc1 | 84.9% (inactive) |
| COC(=O)[C@@H]1[C@H](O)[C@H](C)[C@H](O)[C@@](C)(O)/C=C\C=C(C)C(=O)Nc2c(C)c(OC(C)=O)c3c(c2O)C(=O)C(C)=C2OCOC(=C23)C(C)=C[C@@](C)(O)[C@H](O)[C@@H](C)[C@H]1OC(C)=O | 114% (inactive) |
| COc1cccc(C2C3=C(COC3=O)N(CCO)c3cc(OC)ccc32)c1 (centres undefined) | 23% (inactive) |
| CCc1ccc2c(c1)N(CCO)C1=C(C(=O)OC1)C2c1ccccc1 (centres undefined) | 92.2% (inactive) |
| CO/N=C(/C(=O)NC1C(=O)N2C(C(=O)O)=C(COC(N)=O)CSC12)c1ccco1 (centres undefined) | 94.2% (inactive) |
| COc1ccc(N2C(=O)C3c4[nH]c5ccc(OCc6ccccc6)cc5c4C4CCC(C(C)C)CC4C3C2=O)cc1 (centres undefined) | 95.2% (inactive) |
| CCN(CC)CCNC(=O)c1ccc(NC(C)=O)cc1 | 101% (inactive) |
| CCOC(=O)C1CCc2c(ccc3ccccc23)N1CCC#N (centres undefined) | 85.9% (inactive) |
| CN(C)CCN1C(=O)c2cccc3cc(N)cc(c23)C1=O | 7.96% (active) |
| COc1ccc2c(c1)nc(N)c1c3cccnc3cn21 | 20.4% (inactive) |
| CN1CC[C@@H](c2c(O)cc(O)c3c(=O)cc(-c4ccccc4Cl)oc23)[C@@H](O)C1 | 9.53% (active) |
| O=C(/C=C/c1cc2ccccc2[nH]c1=O)c1ccc2c(c1)OCO2 | 80.6% (inactive) |
| CCCC1(CC(=O)O)OCCc2c1[nH]c1ccccc21 (centres undefined) | 102% (inactive) |

| Compound | growth |
| --- | --- |
| C=C(Cl)[C@@](Cl)(CBr)CC[C@@H](Br)C(C)(C)Cl | -51.7% (active) |
| CC[C@H](C)C(=O)O[C@H]1CCC=C2C=C[C@H](C)C(CCC3C[C@@H](O)CC(=O)O3)[C@H]21 (some centres undefined) | 83.6% (inactive) |
| CC1CN(Cc2ccccc2)C(=O)NC1=O (centres undefined) | 94.8% (inactive) |
| Cc1cccc2c(NCCN(C)C)c3cccc(C(=O)NCCN(C)C)c3nc12 | 2.67% (active) |
| O=C(CCCCCCC(=O)Nc1cccnc1)NO | 35.3% (inactive) |
| O=C1OCC2=C1C(c1cccc(Br)c1)c1cc3c(cc1N2CCO)CCC3 (centres undefined) | 21.4% (inactive) |
| O=C(CNC(=O)OCc1ccccc1)NCC(=O)Oc1ccc([N+](=O)[O-])cc1 | 95.8% (inactive) |
| CC(C)C[C@H](NC(=O)[C@H](Cc1cccc2ccccc12)NS(=O)(=O)c1cccc2cccnc12)B(O)O | 9.94% (active) |
| Cc1cc(C)c(NC(=O)c2sc3nc4c(cc3c2N)C(=O)CCC4)c(C)c1 | 16.8% (inactive) |
| COc1cc(NC(=O)CSc2nc3ccccc3c(=O)n2CCc2ccccc2)cc(OC)c1OC | 51% (inactive) |
| CCOCCOCCOCCOCCOCCOCCOCCOCCOCCO (tested in a mixture with another compound) | 3.56% (active) |
| COc1cc(OC)cc(-c2cncn2-c2ccc(-c3nc4cc(OC)cc(OC)c4s3)cc2)c1 | 20.9% (inactive) |
| COc1ccc(OC)c2c1C(=O)CC2C (centres undefined) | 99.6% (inactive) |
| Nc1ncn(C2OC(CO)C(O)C2O)c(=O)n1 (centres undefined) | 11.5% (inactive) |
| N#Cc1c(C#N)c(SSc2c(C#N)c(C#N)c(N)n2-c2ccccc2)n(-c2ccccc2)c1N | 104% (inactive) |
| CCCCCCCCCCCCCCCCCCOCC(COCCOCC[N+]1(CCCCCC(=O)[O-])CCCC1)Oc1ncccn1 (centres undefined) | 25.7% (inactive) |
| O=C1NC(=O)N(Cc2ccccc2)CC1Br (centres undefined) | 56.6% (inactive) |
| C=C(NC(=O)C(=C)NC(=O)c1csc(C2=NC3c4csc(n4)C4NC(=O)c5csc(n5)C(C(C)(O)C(C)O)NC(=O)C5CSC(=N5)/C(=C/C)NC(=O)C(C(C)O)NC(=O)c5csc(n5)C3(CC2)NC(=O)C(C)NC(=O)C(=C)NC(=O)C(=C)NC(=O)C(C(C)C)NC2C=Cc3c(C(C)O)cc(nc3C2O)C(=O)OC4C)n1)C(N)=O (centres undefined) | 19.8% (inactive) |
| O=C1ON=[N+](c2ccc(Cc3ccc([N+]4=NOC(=O)C4CN4CCOCC4)cc3)cc2)C1CN1CCOCC1 (centres undefined) | 45.6% (inactive) |

What follows are molecules tested on HCT-116 colon in the same assay as above. Conditions: 10 µM.

| Compound | growth |
| --- | --- |
| c1ccc([C@H]2CN3CCSC3=N2)cc1 | 110% (inactive) |
| NC(=O)SCC(=O)Nc1ccc(S(N)(=O)=O)cc1 | 109% (inactive) |
| Cc1nc2ccc(CN(C)c3ccc(C(=O)N[C@@H](CCC(=O)O)C(=O)O)s3)cc2c(=O)[nH]1 | 40% (inactive) |
| COc1ccc(OC)c(/C=C/c2nc(SCc3ccccc3)n(-c3ccc(Cl)cc3)n2)c1 | 20.2% (inactive) |
| COc1cc(Cc2cc(-c3ccc(Cl)cc3)n[nH]c2=O)ccc1O | 101% (inactive) |
| CN(C)C(=S)N/N=C\C=N/NC(=S)N(C)C | 0.438% (active) |
| COc1ccc(N=C2C(=Nc3ccc(OC)cc3)N(c3ccc(N(C)C)cc3)C(=S)N2c2ccc(OC)cc2)cc1 | 81.6% (inactive) |
| COC(=O)[C@@H]1[C@H](O)[C@H](C)[C@H](O)[C@@](C)(O)/C=C\C=C(C)C(=O)Nc2c(C)c(OC(C)=O)c3c(c2O)C(=O)C(C)=C2OCOC(=C23)C(C)=C[C@@](C)(O)[C@H](O)[C@@H](C)[C@H]1OC(C)=O | 114% (inactive) |
| COc1cccc(C2C3=C(COC3=O)N(CCO)c3cc(OC)ccc32)c1 (centres undefined) | 10.6% (inactive) |
| CCc1ccc2c(c1)N(CCO)C1=C(C(=O)OC1)C2c1ccccc1 (centres undefined) | 89.3% (inactive) |
| CO/N=C(/C(=O)NC1C(=O)N2C(C(=O)O)=C(COC(N)=O)CSC12)c1ccco1 (centres undefined) | 104% (inactive) |
| COc1ccc(N2C(=O)C3c4[nH]c5ccc(OCc6ccccc6)cc5c4C4CCC(C(C)C)CC4C3C2=O)cc1 (centres undefined) | 109% (inactive) |
| CCN(CC)CCNC(=O)c1ccc(NC(C)=O)cc1 | 105% (inactive) |
| CCOC(=O)C1CCc2c(ccc3ccccc23)N1CCC#N (centres undefined) | 96.4% (inactive) |
| CN(C)CCN1C(=O)c2cccc3cc(N)cc(c23)C1=O | 13.7% (inactive) |
| COc1ccc2c(c1)nc(N)c1c3cccnc3cn21 | 10.8% (inactive) |
| O=C(/C=C/c1cc2ccccc2[nH]c1=O)c1ccc2c(c1)OCO2 | 81.6% (inactive) |
| CCCC1(CC(=O)O)OCCc2c1[nH]c1ccccc21 (centres undefined) | 107% (inactive) |

| Compound | growth |
| --- | --- |
| C=C(Cl)[C@@](Cl)(CBr)CC[C@@H](Br)C(C)(C)Cl | -94.6% (active) |
| CC[C@H](C)C(=O)O[C@H]1CCC=C2C=C[C@H](C)C(CCC3C[C@@H](O)CC(=O)O3)[C@H]21 (some centres undefined) | 46.4% (inactive) |
| CC1CN(Cc2ccccc2)C(=O)NC1=O (centres undefined) | 106% (inactive) |
| Cc1cccc2c(NCCN(C)C)c3cccc(C(=O)NCCN(C)C)c3nc12 | 8.86% (active) |
| O=C(CCCCCCC(=O)Nc1cccnc1)NO | 9.09% (active) |
| O=C1OCC2=C1C(c1cccc(Br)c1)c1cc3c(cc1N2CCO)CCC3 (centres undefined) | 6.12% (active) |
| O=C(CNC(=O)OCc1ccccc1)NCC(=O)Oc1ccc([N+](=O)[O-])cc1 | 93.7% (inactive) |
| CC(C)C[C@H](NC(=O)[C@H](Cc1cccc2ccccc12)NS(=O)(=O)c1cccc2cccnc12)B(O)O | -91.2% (active) |
| COc1cc(NC(=O)CSc2nc3ccccc3c(=O)n2CCc2ccccc2)cc(OC)c1OC | -0.608% (active) |
| CCOCCOCCOCCOCCOCCOCCOCCOCCOCCO (tested in a mixture with another compound) | 3.57% (active) |
| COc1cc(OC)cc(-c2cncn2-c2ccc(-c3nc4cc(OC)cc(OC)c4s3)cc2)c1 | 36.8% (inactive) |
| COc1ccc(OC)c2c1C(=O)CC2C (centres undefined) | 111% (inactive) |
| Nc1ncn(C2OC(CO)C(O)C2O)c(=O)n1 (centres undefined) | -32% (active) |
| CCCCCCCCCCCCCCCCCCOCC(COCCOCC[N+]1(CCCCCC(=O)[O-])CCCC1)Oc1ncccn1 (centres undefined) | 20.4% (inactive) |
| O=C1NC(=O)N(Cc2ccccc2)CC1Br (centres undefined) | 28.1% (inactive) |
| C=C(NC(=O)C(=C)NC(=O)c1csc(C2=NC3c4csc(n4)C4NC(=O)c5csc(n5)C(C(C)(O)C(C)O)NC(=O)C5CSC(=N5)/C(=C/C)NC(=O)C(C(C)O)NC(=O)c5csc(n5)C3(CC2)NC(=O)C(C)NC(=O)C(=C)NC(=O)C(=C)NC(=O)C(C(C)C)NC2C=Cc3c(C(C)O)cc(nc3C2O)C(=O)OC4C)n1)C(N)=O (centres undefined) | -49.5% (active) |
| O=C1ON=[N+](c2ccc(Cc3ccc([N+]4=NOC(=O)C4CN4CCOCC4)cc3)cc2)C1CN1CCOCC1 (centres undefined) | 63.7% (inactive) |
| C/C(=N\Nc1nc2ccccc2s1)c1ccncn1 | 5.21% (active) |
